Records with an inconclusive call do not appear. The source made the active and inactive calls. Calls follow the shape of the dose curve; as a rule, active = well fitted curve in the direction sought with a large enough effect; inconclusive = small, poorly fitted or top-dose-only effect, or another doubt; inactive = no such curve, though single readings can be large; an effect the other way counts as inactive or inconclusive.
Assays:
[1] = Cellular Toxicity (caspase-3) NIH 3T3 (AID 666); settings: NIH 3T3 caspase-3 activation, apoptosis/toxicity; series mostly up to 92.2 µM;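 also: caspase signal read after 16 h compound exposure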
Summary of the method: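 Activity: caspase-3/7 induction, NIH 3T3 cells, 16 hr treatment at 37°C, luminescent Caspase-Glo detection; AC50 via Hill equation.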

[2] = Cellular Toxicity (caspase-3) Renal Proximal Tubule (AID 667); settings: renal proximal tubule cells; series mostly up to 91.7 µM;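 also: cells exposed to compound for 16 hours at 37 °C before detection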
Summary of the method: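 In qHTS format, rat primary proximal tubule cells seeded at 1000 per well are exposed to compounds for 16 hours at 37 °C. An increase in Caspase-Glo 3/7 luminescence indicates caspase activation.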

[3] = target: Cytochrome P450 3A4 (Homo sapiens) (UniProt P08684); assay: qHTS Assay for Inhibitors and Substrates of Cytochrome P450 3A4 (AID 884); settings: recombinant CYP3A4, Luciferin-PPXE luminescence; series mostly up to 57.1 µM; also: nearly all actives have a fitted effect of over 50% in size
Cytochrome P450 3A4 (Homo sapiens), sequence (P08684 whole entry, looked up): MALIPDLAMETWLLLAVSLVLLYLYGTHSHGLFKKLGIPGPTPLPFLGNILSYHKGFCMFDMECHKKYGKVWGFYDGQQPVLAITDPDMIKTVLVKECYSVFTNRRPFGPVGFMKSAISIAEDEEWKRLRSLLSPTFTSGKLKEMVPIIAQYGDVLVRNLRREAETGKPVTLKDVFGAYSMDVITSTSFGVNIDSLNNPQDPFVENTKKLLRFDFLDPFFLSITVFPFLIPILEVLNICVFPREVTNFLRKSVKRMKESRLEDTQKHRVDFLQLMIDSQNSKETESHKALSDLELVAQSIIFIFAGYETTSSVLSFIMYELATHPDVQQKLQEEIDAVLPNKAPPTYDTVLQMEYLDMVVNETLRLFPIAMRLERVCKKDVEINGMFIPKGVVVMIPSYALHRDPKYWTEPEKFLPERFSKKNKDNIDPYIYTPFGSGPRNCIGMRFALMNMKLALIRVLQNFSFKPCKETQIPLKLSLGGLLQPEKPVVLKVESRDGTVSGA
Summary of the method: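 Luminescent readout of luciferin produced by CYP3A4 (20 nM) dealkylation of Luciferin-PPXE, 25 uM (its KM). NADPH-driven reaction ran 60 min at RT after 10 min compound preincubation; data scaled to 57 uM ketoconazole as 100% inhibition.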

[4] = Cell Viability - LYMP2-001 (AID 921); settings: LYMP2-001 lymphoblastoid cell viability; series mostly up to 92.2 µM; also: nearly all actives have a fitted effect of over 70% in size
Summary of the method: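 qHTS, 1536-well; lymphoblastoid cells, 24 hr compound, 37 C; ATP by CellTiter-Glo, 30 min RT; luminescence; Hill-fit AC50.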

[5] = MultiTox-Fluor Cytotoxicity Assay - LYMP1-001 - Dead Cells (AID 946); settings: LYMP1-001 lymphoblastoid cells, dead-cell protease fluorescence; series mostly up to 92.2 µM
Summary of the method: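 LYMP1-001 lymphoblastoid cells (2500/well) treated 16 h at 37 C. Dead-cell protease cleavage of bis-AAF-R110 read at Ex/Em 485/520. Normalized to DMSO and 15 uM tetraoctylammonium bromide; AC50 from Hill fits.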

[6] = MultiTox-Fluor Cytotoxicity Assay - LYMP1-001 - Live Cells (AID 947); settings: LYMP1-001 lymphoblastoid cells, live-cell protease fluorescence viability; series mostly up to 92.2 µM
[7] = Cell Viability - LYMP1-002 - Assay at 16 hr (AID 948); settings: LYMP1-002 lymphoblastoid cell viability; series mostly up to 92.2 µM
Summary of the method: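 Acute cytotoxicity is scored as a concentration-dependent fall in intracellular ATP in a human lymphoblastoid line (LYMP1-002) after 16 hr compound exposure at 37 C, measured by luciferase luminescence.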

[8] = MultiTox-Fluor Cytotoxicity Assay - LYMP1-002 - Live Cells (AID 955); settings: LYMP1-002 lymphoblastoid live-cell protease fluorescence viability; series mostly up to 46.1 µM
Summary of the method: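 In this qHTS viability format, lymphoblastoid cells (LYMP1-002, human) received compound for 16 hr at 37 C. Fluorogenic GF-AFC cleavage by viable cells was detected at 405/510 nm after 1 h at room temperature.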

[9] = MultiTox-Fluor Cytotoxicity Assay - LYMP1-002 - Dead Cells (AID 960); settings: LYMP1-002 lymphoblastoid cells, dead-cell protease fluorescence; series mostly up to 46.1 µM; also: nearly all actives have a fitted effect of over 60% in size
Summary of the method: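 Concentration-dependent increases in membrane-leaked protease activity are quantified in LYMP1-002 cells after 16 hr treatment; values are normalized against DMSO and tetraoctylammonium bromide (15 uM) controls and AC50 derived by Hill modeling.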

[10] = MultiTox-Fluor Cytotoxicity Assay - LYMP1-003 - Dead Cells (AID 961); settings: LYMP1-003 lymphoblastoid cells, dead-cell protease fluorescence; series mostly up to 92.2 µM; also: nearly all actives have a fitted effect of over 70% in size
Summary of the method: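 LYMP1-003 human lymphoblastoid cells (2500/well) exposed to compound 16 h at 37 C in complete medium; dead-cell protease read with bis-AAF-R110 fluorescence (Ex/Em 485/520) after 60 min at room temperature. Normalized to DMSO and 15 uM tetraoctylammonium bromide; AC50 from Hill fit.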

[11] = MultiTox-Fluor Cytotoxicity Assay - LYMP1-003 - Live Cells (AID 962); settings: LYMP1-003 lymphoblastoid cells, MultiTox-Fluor live-cell protease fluorescence; series mostly up to 92.2 µM;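 also: cytotoxic hits lower the live-cell protease signal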
Summary of the method: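 Human lymphoblastoid line LYMP1-003 in complete culture medium, treated 16 hr with titrated compounds. Viable cells quantified via cell-permeant GF-AFC substrate fluorescence; AC50 derived by Hill fitting.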

[12] = Cell Viability - LYMP1-003 - Assay at 24 hr (AID 963); settings: LYMP1-003 lymphoblastoid cell viability; series mostly up to 92.2 µM
Summary of the method: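 The lymphoblastoid line was treated with titrated compounds for 24 hours, and viable cell number estimated from luciferase-based ATP luminescence.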

[13] = Cell Viability - LYMP1-003 - Assay at 40 hr (AID 964); settings: LYMP1-003 lymphoblastoid viability; series mostly up to 92.2 µM; also: nearly all actives have a fitted effect of over 60% in size
Summary of the method: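 Acute toxicity is scored as a concentration-dependent loss of intracellular ATP in LYMP1-003 cells (2500/well, complete medium) after 40 hr at 37 C, measured by CellTiter-Glo luminescence; AC50 values derive from standard Hill modelling.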

[14] = Cell Viability - LYMP2-003 (AID 965); settings: LYMP2-003 lymphoblastoid cell viability; series mostly up to 92.2 µM;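 also: cells exposed to compounds for 24 h before reading; nearly all actives have a fitted effect of over 50% in size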
Summary of the method: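 Acute cytotoxicity is scored as a concentration-dependent drop in intracellular ATP, measured by luciferase luminescence in human lymphoblastoid cells treated for 24 hours at 37 C. AC50 values derive from Hill-equation modelling.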

[15] = Cell Viability - LYMP2-004 (AID 966); settings: LYMP2-004 lymphoblastoid cell viability, qHTS; series mostly up to 92.2 µM; also: nearly all actives have a fitted effect of over 65% in size
Summary of the method: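 Viable-cell number estimated from ATP luminescence (CellTiter-Glo) in 2500 human lymphoblastoid cells/well after 24 hr at 37 C with compound. AC50 fitted to the standard Hill equation.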

[16] = Cell Viability - LYMP2-005 (AID 967); settings: LYMP2-005 lymphoblastoid cell viability; series mostly up to 92.2 µM
Summary of the method: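 qHTS viability screen in LYMP2-005 cells: 24 h at 37 C with compound, ATP luminescence via CellTiter-Glo, AC50 from Hill curves.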

[17] = Cell Viability - LYMP2-009 (AID 968); settings: LYMP2-009 lymphoblastoid cell viability; series mostly up to 92.2 µM; also: nearly all actives have a fitted effect of over 55% in size
[18] = Cell Viability - LYMP2-011 (AID 969); settings: LYMP2-011 lymphoblastoid cells viability; series mostly up to 92.2 µM; also: nearly all actives have a fitted effect of over 60% in size
Summary of the method: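 Cells seeded at 2500 per well rest 5 hr before compound addition, then incubate 24 hr at 37 C. CellTiter-Glo reagent is added for 30 min at room temperature before luminescence detection.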

[19] = Cell Viability - LYMP2-013 (AID 970); settings: LYMP2-013 lymphoblastoid cells viability; series mostly up to 92.2 µM; also: nearly all actives have a fitted effect of over 55% in size
Summary of the method: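 In complete culture medium, human lymphoblastoid cells were dosed for 24 hr at 37 C, with tetraoctylammonium bromide (6.4pM to 92 uM) as positive control. Viability reflects luciferase-based ATP signal; AC50 derived from concentration-response curves.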

[20] = Cell Viability - LYMP2-015 (AID 971); settings: LYMP2-015 lymphoblastoid cell viability; series mostly up to 92.2 µM; also: nearly all actives have a fitted effect of over 55% in size
Summary of the method: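 AC50 values reflect Hill-model fits of ATP-based luminescence (CellTiter-Glo) from a human lymphoblastoid line, 2500 cells/well, treated 24 hr at 37 C.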

[21] = Cell Viability - LYMP2-017 (AID 972); settings: LYMP2-017 lymphoblastoid cell viability; series mostly up to 92.2 µM;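 also: cells exposed to compound for 24 hours at 37 °C; nearly all actives have a fitted effect of over 55% in size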
Summary of the method: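 In this qHTS format, lymphoblastoid cells in complete medium receive test compound for a day at 37 C before ATP content is quantified by luciferase luminescence. Reported AC50 figures come from standard Hill-equation curve fitting.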

Measured: Potency

COC(C)(C)C
inactive: all assays above

From PubChem BioAssay (NCATS)
